# Records with an inconclusive call do not appear. Active and inactive are the calls of the source. Calls come from the whole dose curve; as a rule, active = well fitted curve in the direction sought with a large enough effect; inconclusive = small, poorly fitted or top-dose-only effect, or another doubt; inactive = no such curve, though single readings can be large; an effect the other way counts as inactive or inconclusive.
# How the values were obtained:
# [1] = qHTS of pediatric cancer cell lines to identify multiple opportunities for drug repurposing: Confirmatory screen for LAN-5 cells (AID 1347113); note: nearly all actives have a fitted effect of over 65% in size; note: potency is the fitted concentration of half-maximal effect
# Procedure, shortened: (§1)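 Cells (500-1,000/well) rested 5 h, then received compounds for 48 h; metabolically active cells were measured by CellTiter-Glo luminescence. Final concentrations spanned up to 46 µM (MIPE, 11-point) or 0.59 nM-46 µM (NPC, 8-point) in primary screens, 11-point in follow-ups.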
# [2] = qHTS of pediatric cancer cell lines to identify multiple opportunities for drug repurposing: Confirmatory screen for TC32 cells (AID 1347118);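 note: potency is the fitted concentration of half-maximal effect; cells exposed to compound for 48 h before the read; nearly all actives have a fitted effect of over 65% in size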
# Procedure, shortened: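 Luminescent ATP read-out (CellTiter-Glo) of metabolically active TC32 cells after 48 h exposure. Concentration-response curves came from 11-point (MIPE, 0.78 nM–46 µM) or 8-point (NPC, 0.59 nM–46 µM) primary titrations; follow-up used 11 points.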
# [3] = qHTS of pediatric cancer cell lines to identify multiple opportunities for drug repurposing: Confirmatory screen for control Hh wild type fibroblast cells (AID 1347121); note: nearly all actives have a fitted effect of over 70% in size; note: potency is the fitted concentration of half-maximal effect
# Procedure, shortened: as §1
# [4] = qHTS of pediatric cancer cell lines to identify multiple opportunities for drug repurposing: Confirmatory screen for Rh41 cells (AID 1347123);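 note: 48 h compound exposure; nearly all actives have a fitted effect of over 60% in size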; note: potency is the fitted concentration of half-maximal effect
# Procedure, shortened: as §1
# [5] = qHTS of pediatric cancer cell lines to identify multiple opportunities for drug repurposing: Confirmatory screen for Rh30 cells (AID 1347126); note: nearly all actives have a fitted effect of over 55% in size; note: potency is the fitted concentration of half-maximal effect
# Procedure, shortened: as §1
# [6] = qHTS of pediatric cancer cell lines to identify multiple opportunities for drug repurposing: Confirmatory screen for SK-N-SH cells (AID 1347129);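 note: cells exposed to compound for 48 h before viability read; nearly all actives have a fitted effect of over 60% in size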; note: potency is the fitted concentration of half-maximal effect
# Procedure, shortened: as §1
# [7] = system: Zika virus NS2B-NS3 protease; assay: Primary screen GU AMC qHTS for Zika virus inhibitors (AID 1347154); note: nearly all actives have a fitted effect of over 70% in size
# Procedure, shortened: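 Fluorogenic AMC-substrate cleavage by noncovalent NS2B-NS3 protease complex (25 nM, pH 8.0 Tris buffer with Tween 20) followed for 15 minutes at room temperature (~20% conversion). Percent inhibition from ex340/em450 signal change, fitted by 4-parameter Hill equation.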
# [8] = qHTS of pediatric cancer cell lines to identify multiple opportunities for drug repurposing: Confirmatory screen for NB-EBc1 cells (AID 1347115);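 note: potency is the fitted concentration of half-maximal effect; cells exposed to compound for 48 h before the viability read; nearly all actives have a fitted effect of over 45% in size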
# Procedure, shortened: as §1
# [9] = qHTS of pediatric cancer cell lines to identify multiple opportunities for drug repurposing: Confirmatory screen for BT-37 cells (AID 1347117); note: potency is the fitted concentration of half-maximal effect; nearly all actives have a fitted effect of over 55% in size
# Procedure, shortened: as §1
# [10] = qHTS of pediatric cancer cell lines to identify multiple opportunities for drug repurposing: Confirmatory screen for Saos-2 cells (AID 1347127); note: nearly all actives have a fitted effect of over 60% in size; note: potency is the fitted concentration of half-maximal effect
# Procedure, shortened: as §1
# [11] = qHTS of pediatric cancer cell lines to identify multiple opportunities for drug repurposing: Confirmatory screen for OHS-50 cells (AID 1347128);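 note: compound exposure lasted 48 h at 37 degrees C; nearly all actives have a fitted effect of over 55% in size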; note: potency is the fitted concentration of half-maximal effect
# Procedure, shortened: as §1
# [12] = qHTS of pediatric cancer cell lines to identify multiple opportunities for drug repurposing: Confirmatory screen for SJ-GBM2 cells (AID 1347116); note: nearly all actives have a fitted effect of over 60% in size
# Procedure, shortened: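 Viability measured as metabolically active cells via CellTiter-Glo luminescence following 48 hours of compound exposure, 11-point dilutions in confirmatory testing. 500-1,000 cells/well plated 5 hours before dosing; controls were DMSO and 2.3 µM bortezomib.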
# [13] = qHTS of pediatric cancer cell lines to identify multiple opportunities for drug repurposing: Confirmatory screen for U-2 OS cells (AID 1347122); note: nearly all actives have a fitted effect of over 65% in size
# Procedure, shortened: as §1
# [14] = qHTS of pediatric cancer cell lines to identify multiple opportunities for drug repurposing: Confirmatory screen for RD cells (AID 1347124);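 note: cells exposed to compound for 48 h before viability readout; nearly all actives have a fitted effect of over 65% in size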
# Procedure, shortened: as §1
SMILES,Potency [1],Potency [2],Potency [3],Potency [4],Potency [5],Potency [6],Potency [7],Potency [8],Potency [9],Potency [10],Potency [11],Potency [12],Potency [13],Potency [14]
S=C(SSC(=S)N1CCCCC1)N1CCCCC1,1.04 µM (active),2.61 µM (active),inactive,0.329 µM (active),36.9 µM (active),inactive,inactive,–,–,–,–,–,–,–
C[C@@H]1CC[C@@]2(OC1)O[C@H]1C[C@H]3[C@@H]4CC=C5C[C@@H](O[C@@H]6O[C@H](CO)[C@@H](O[C@@H]7O[C@@H](C)[C@H](O)[C@@H](O)[C@@H]7O)[C@H](O)[C@@H]6O[C@@H]6O[C@@H](C)[C@H](O)[C@@H](O)[C@@H]6O)CC[C@]5(C)[C@@H]4CC[C@]3(C)[C@@H]1[C@H]2C,4.65 µM (active),4.14 µM (active),13.1 µM (active),–,4.14 µM (active),16.6 µM (active),inactive,16.5 µM (active),5.22 µM (active),5.22 µM (active),5.22 µM (active),–,–,–
Cc1c(N)nc([C@H](CC(N)=O)NC[C@@H](N)C(N)=O)nc1C(=O)N[C@H](C(=O)N[C@@H](C)[C@H](O)[C@@H](C)C(=O)N[C@@H](C(=O)NCCc1nc(-c2nc(C(=O)NCCC[S+](C)C)cs2)cs1)[C@@H](C)O)C(O[C@H]1O[C@H](CO)[C@H](O)[C@@H](O)[C@@H]1O[C@H]1O[C@H](CO)[C@@H](O)[C@H](OC(N)=O)[C@H]1O)c1cnc[nH]1 (stereo not given in full),inactive,–,inactive,inactive,inactive,–,inactive,–,–,inactive,inactive,inactive,inactive,–
Cc1[nH]nc2ccc(-c3cncc(OC[C@@H](N)Cc4c[nH]c5ccccc45)c3)cc12,2.33 µM (active),2.33 µM (active),18.5 µM (active),–,–,2.96 µM (active),inactive,–,1.65 µM (active),2.61 µM (active),2.61 µM (active),–,–,inactive
